Measurements: PubChem BioAssay
For part of these data: Entries with a potency or affinity are not part of this list. Calls of active or inactive are those of the source. Unless noted, no rule for the calls is given here.

How the values were obtained:
[1] = antimalarial activity against Dd2 strain (AID 2302;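 active = growth inhibition above 50% at the single 2 µM test dose, taken to imply half-maximal potency below 2 µM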;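 also: 0% = DMSO untreated growth and 100% = chloroquine plus artemisinin killed control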); conditions: P. falciparum Dd2 in RBCs, LDH growth readout, 72 h; at 2 µM; active compounds read high
[2] = HepG2 cytotoxicity, primary screen, cytotoxicity control for P. falciparum antimalarial project, cell-based, ATP luminescence (AID 2303;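 active = inhibition above 50%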;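 also: 0% = DMSO wells and 100% = digitonin-killed cells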); conditions: HepG2 viability, 24-48 h, at 10 µM, active compounds read high
[3] = target: L-lactate dehydrogenase (Plasmodium falciparum (isolate CDC / Honduras)) (UniProt Q27743); test: PfLDH activity inhibition – cell lysate, 3D7 strain, counter-screen for P. falciparum growth inhibition project (AID 2304);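 also: 0% = vehicle and 100% = reference inhibitor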; conditions: P. falciparum 3D7 crude extract, LDH APAD/NBT absorbance; at 2 µM; active compounds read high
[4] = inhibition of 3D7 malaria parasite growth – strain 3D7 (AID 2306);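 also: 0% = DMSO wells and 100% = chloroquine plus artemisinin control wells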; conditions: P. falciparum 3D7 erythrocytic growth, LDH absorbance, 72 h; at 2 µM; active compounds read high
[5] = target: Calcium-dependent protein kinase 1 (Plasmodium falciparum (isolate 3D7)) (UniProt P62344); test: PfCDPK1 kinase inhibitors, biochemical, TCAMS library (AID 1159585; cut-off not given, nearly all actives have IC50 up to about 0.98 µM;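 also: inhibitors leave more ATP so luminescence rises with inhibition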); conditions: recombinant PfCDPK1, Kinase-Glo ATP depletion luminescence
[6] = target: Plasmodium falciparum protein kinase 6 (PK6, PF3D7_1337100) (UniProt Q8IDW1); test: PfPK6 kinase inhibitors, biochemical, TCAMS library (AID 1159586); conditions: recombinant PfPK6, Kinase-Glo ATP depletion luminescence
[7] = target: Protein kinase 7 (PK7), Plasmodium falciparum 3D7 (PF3D7_0213400) (UniProt Q7YTF7); test: inhibition of Plasmodium PK7 catalytic activity – biochemical, TCAMS antimalarial set, Kinase-Glo luminescence (AID 1159587); conditions: recombinant PfPK7, Kinase-Glo ATP depletion luminescence
[8] = target: Calcium-dependent protein kinase 4 (Plasmodium falciparum (isolate 3D7)) (UniProt Q8IBS5); test: PfCDPK4 kinase inhibitors, biochemical, TCAMS library (AID 1159588; cut-off not given, nearly all actives have IC50 up to about 0.91 µM); conditions: recombinant PfCDPK4, Kinase-Glo ATP depletion luminescence
Sequence of Calcium-dependent protein kinase 4 (Plasmodium falciparum (isolate 3D7)) (Q8IBS5 whole entry, looked up): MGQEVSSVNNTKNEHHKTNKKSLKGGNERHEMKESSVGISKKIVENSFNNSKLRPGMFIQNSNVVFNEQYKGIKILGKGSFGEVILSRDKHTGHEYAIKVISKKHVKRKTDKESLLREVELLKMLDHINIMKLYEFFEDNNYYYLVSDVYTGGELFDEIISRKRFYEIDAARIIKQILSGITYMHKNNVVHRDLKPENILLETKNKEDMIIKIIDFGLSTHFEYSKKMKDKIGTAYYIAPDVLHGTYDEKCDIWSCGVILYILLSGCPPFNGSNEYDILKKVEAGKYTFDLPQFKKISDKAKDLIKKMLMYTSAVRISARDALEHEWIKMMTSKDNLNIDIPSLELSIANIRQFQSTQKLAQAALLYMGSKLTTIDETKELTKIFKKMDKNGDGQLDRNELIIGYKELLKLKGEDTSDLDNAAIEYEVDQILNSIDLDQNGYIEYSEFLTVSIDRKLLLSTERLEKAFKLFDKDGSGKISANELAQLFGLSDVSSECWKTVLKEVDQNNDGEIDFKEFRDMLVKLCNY

Sequence of L-lactate dehydrogenase (Plasmodium falciparum (isolate CDC / Honduras)) (Q27743 whole entry, looked up): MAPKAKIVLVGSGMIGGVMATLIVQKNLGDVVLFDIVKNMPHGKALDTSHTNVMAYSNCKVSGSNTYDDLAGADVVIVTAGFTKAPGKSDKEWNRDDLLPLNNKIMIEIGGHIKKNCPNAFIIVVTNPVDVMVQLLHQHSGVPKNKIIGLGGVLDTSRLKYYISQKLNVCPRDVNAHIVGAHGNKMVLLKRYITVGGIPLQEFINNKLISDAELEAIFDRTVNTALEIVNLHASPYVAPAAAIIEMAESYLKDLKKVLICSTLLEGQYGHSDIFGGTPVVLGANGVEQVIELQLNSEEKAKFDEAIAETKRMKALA
Sequence of Plasmodium falciparum protein kinase 6 (PK6, PF3D7_1337100) (Q8IDW1 1-305): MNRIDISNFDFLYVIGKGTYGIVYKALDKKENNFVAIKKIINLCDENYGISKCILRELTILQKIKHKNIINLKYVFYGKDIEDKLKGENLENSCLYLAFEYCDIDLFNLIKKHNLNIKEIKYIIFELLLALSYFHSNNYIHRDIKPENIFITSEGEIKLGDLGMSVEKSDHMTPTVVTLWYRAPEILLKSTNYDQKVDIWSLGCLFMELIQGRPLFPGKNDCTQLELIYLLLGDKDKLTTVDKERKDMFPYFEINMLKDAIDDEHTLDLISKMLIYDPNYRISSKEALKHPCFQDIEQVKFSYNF
Sequence of Calcium-dependent protein kinase 1 (Plasmodium falciparum (isolate 3D7)) (P62344 whole entry, looked up): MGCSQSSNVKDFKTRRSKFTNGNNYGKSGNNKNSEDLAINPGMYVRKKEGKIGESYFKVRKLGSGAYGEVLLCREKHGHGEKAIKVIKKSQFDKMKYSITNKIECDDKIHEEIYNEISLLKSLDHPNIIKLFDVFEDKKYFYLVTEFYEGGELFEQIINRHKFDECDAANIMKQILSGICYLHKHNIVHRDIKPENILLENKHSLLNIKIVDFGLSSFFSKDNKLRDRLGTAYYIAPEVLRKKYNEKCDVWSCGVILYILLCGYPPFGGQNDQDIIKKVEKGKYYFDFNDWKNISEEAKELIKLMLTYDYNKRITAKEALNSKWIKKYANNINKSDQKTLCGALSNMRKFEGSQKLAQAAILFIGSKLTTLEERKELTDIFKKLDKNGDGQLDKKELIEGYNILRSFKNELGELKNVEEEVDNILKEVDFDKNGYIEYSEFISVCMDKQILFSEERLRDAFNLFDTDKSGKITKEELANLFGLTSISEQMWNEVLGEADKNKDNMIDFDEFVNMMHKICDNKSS
Sequence of Protein kinase 7 (PK7), Plasmodium falciparum 3D7 (PF3D7_0213400) (Q7YTF7 1-343): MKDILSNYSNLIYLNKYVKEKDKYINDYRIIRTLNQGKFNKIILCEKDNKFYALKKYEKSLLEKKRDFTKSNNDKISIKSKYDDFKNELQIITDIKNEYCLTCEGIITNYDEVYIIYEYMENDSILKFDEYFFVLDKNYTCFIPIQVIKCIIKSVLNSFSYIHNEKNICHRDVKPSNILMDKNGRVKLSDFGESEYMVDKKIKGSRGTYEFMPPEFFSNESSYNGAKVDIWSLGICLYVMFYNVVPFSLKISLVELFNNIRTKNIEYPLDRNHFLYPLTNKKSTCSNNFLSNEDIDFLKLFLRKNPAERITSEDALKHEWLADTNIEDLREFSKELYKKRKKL

O=[N+]([O-])c1ccc2c(c1)c1ccccc1n2Cc1ccccc1O
active: growth inhibition [1] 84% | growth inhibition [4] 93%
inactive: inhibition [2] -2% | inhibition [3] 0% | outcome [5] | outcome [6] | outcome [7] | outcome [8]

N#Cc1cccc(C(=O)NC2CCN(CCCCCNC(=O)/C=C/c3ccc(Cl)c(Cl)c3)CC2)c1
inactive: growth inhibition [1] -1% | inhibition [2] 11% | inhibition [3] -9% | outcome [5] | outcome [6] | outcome [7] | outcome [8]
active: growth inhibition [4] 103%

CS(=O)(=O)c1ccc(CNCc2cccc(-c3ccc(-c4nc5ccc(C(F)(F)F)cc5[nH]4)cc3)c2)cc1
inactive: inhibition [2] 31% | inhibition [3] 4% | outcome [5] | outcome [6] | outcome [7] | outcome [8]
active: growth inhibition [1] 96% | growth inhibition [4] 101%
